Rows were chosen to be rich in hits. Some 12% of all compounds tested hit in one or more screens of this group.
FMDV inh: antivirals against foot and mouth disease virus. FMDV antiviral cell-based qHTS. Potency, µM (titrated, usually from 57.9 µM), for inactives: top-dose activity change, negative = inhibition, hits mostly inhibitors. actives 1.2% (n = 410,000). AID 1159524; calls by dose curve; tested in HEK293T cells; also: read-out not given here; potency is read from the fitted curve at half-maximal effect; % is scaled to controls: 0 for no effect and ±100 for the full control effect; nearly all actives have a fitted effect of over 45% in size
Shiga inhibitor: inhibitors of Shiga toxin in Vero cells; Vero cells, Shiga toxin protein synthesis inhibition reporter; inhibition, % at 38.7 µM; actives 9.2% (n = 290,000); in the data active = inhibition mostly above about 28%, no sharp cut-off; inactive = mostly below about 43%; also: 0% is about no effect
Sm TGR block: blocks Schistosoma mansoni thioredoxin glutathione reductase | Potency, µM (series often up to 114 µM), without a hit: at the top dose activity change, negative = inhibition, most hits filed as inhibitors | actives 3% (n = 360,000) | Q962Y6 | AID 485364 | purified TGR, DTNB reduction, TNB absorbance 405 nm; active = well fitted inhibition curve with a large enough effect; inconclusive = small, poorly fitted or top-dose-only effect; inactive = no such curve, though single readings can be large or run the other way; also: potency is read from the fitted curve at half-maximal effect; % is scaled to controls: 0 for no effect and ±100 for the full control effect; nearly all actives have a fitted effect of over 60% in size
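First, TGR (20 nM dispensed) and NADPH were mixed with compound. Second, a 15 min room-temperature incubation followed. Third, further NADPH and then DTNB were added to start the reaction. Finally, TNB absorbance was monitored kinetically.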
CHX counter: counter-screen hit for Shiga toxin inhibitors, cycloheximide. cell reporter, cycloheximide protein synthesis inhibition counterscreen. max response, %. actives 12% (n = 300,000); in the data active = max response mostly above about 13%, no sharp cut-off; inactive = mostly below about 14%; also: read at 38.3 µM for the half of the compounds with a filed dose; 0% is about no effect
* = called active by the depositor; ? = inconclusive; / = not tested or not shown.

SMILES	FMDV inh	Shiga inhibitor	Sm TGR block	CHX counter
Cc1ccc2c(CC(=O)N(Cc3ccc(N(C)C)cc3)Cc3ccco3)coc2c1C	?	/	-1%	/
CCCCc1nc2cc(C(=O)N3CCCC(COC)C3)ccc2o1 (stereo not given)	33%	73*	2%	63*
Cc1nc(N)sc1-c1csc(Nc2ccccn2)n1	-25%	122*	0%	34*
O=C(NCc1cn(-c2ccccc2)nc1-c1ccccc1)c1cc([N+](=O)[O-])cc([N+](=O)[O-])c1	?	-16	5%	1
CC(C)CC(=O)Nc1cc2nn(-c3ccccc3)nc2cc1Cl	10%	115*	0%	74*
Nc1nc(Nc2ccc(Cl)cc2)nc(NCc2ccco2)c1[N+](=O)[O-]	7%	84*	-24%	48*
Cc1ccc(-c2nc(CS(=O)CC(=O)NC3CC3)c(C)o2)cc1 (stereo not given)	6%	8	?	-3
Cc1cc(C(=O)COc2ccccc2[N+](=O)[O-])c(C)n1C1CC1	43%	65*	?	28*
CC1=C(C(=O)NCCc2ccc(Cl)cc2)C2(CCCCC2)OC1=O	-8%	/	2%	/
Cc1cccc(NC(=O)c2oc3ccccc3c2NC(=O)Cc2coc3cc(C)cc(C)c23)c1	-1%	/	0%	/
CC(=O)OC(C)(C)C1Cc2cc3ccc(=O)oc3cc2O1 (stereo not given)	18%	45*	2%	23
O=C(CCS(=O)(=O)c1cc(Br)cc2c1N(C(=O)C1CC1)CC2)Nc1ccc(F)cc1	-6%	/	7%	/
CCN(CC)S(=O)(=O)c1ccc(NC(=O)c2ccc(Cl)nc2)cc1	-27%	-5	-9%	-2
CCOc1ccc(CN2CCNC(=O)C2CC(=O)N(C)Cc2nonc2C)cc1 (stereo not given)	15%	-4	-27%	-2
COc1ccc(C2C(=O)N(C3CCCCCC3)CC(=O)N2Cc2ccc(C)cc2)cc1 (stereo not given)	-20%	/	16%	/
Cc1ccc(CNC(=O)CCc2nnc3n(C)c(=O)c4sccc4n23)cc1	-6%	/	-3%	/
Cn1c(SCC(=O)N2c3ccccc3Sc3ccc(Cl)cc32)nnc1-c1ccco1	-8%	-2	-27%	1
COc1ccc(NC(=O)C2=CC(c3ccc4c(c3)OCO4)=NS(=O)(=O)N2C)cc1OC	-21%	/	-1%	/
COc1ccc(NC(=O)CC2C(=O)N(c3ccc(Cl)cc3)C(=S)N2NC(=O)c2cccc(F)c2)cc1 (stereo not given)	19%	13	2%	16*
CCn1c(SCc2ccc(F)cc2Cl)nnc1-c1nonc1NC(C)=O	0%	/	0%	/
Cc1onc(COc2ccccc2O)c1Br	24%	53	-13%	18*
COc1ccc(/C=N/NC(=O)c2nc(-c3ccccc3)cc(-c3ccccc3)n2)cc1	-8%	-20	6%	-4
Cc1ccc2nc(=O)c(NNc3ccccc3)cnc2c1	40%	21	-9%	23*
O=c1cnnc(N/N=C/c2ccccn2)[nH]1	-18%	-18	5%	-2
COC(=O)CN1C(=O)C(O)(CC(=O)c2ccc(C)cc2)c2ccccc21 (stereo not given)	0%	16	0%	-3
SMILES	FMDV inh	Shiga inhibitor	Sm TGR block	CHX counter
Cc1ccc(C2NC(=O)c3ccccc3N2)s1 (stereo not given)	23%	48*	-18%	30*
COc1ccc(OC)c(CNC(=O)C2CCN(S(=O)(=O)c3cn(C)cn3)CC2)c1	-15%	/	36%	/
CCCc1cc(=O)[nH]c2nnc(SCC)n12	-5%	/	9%	/
COc1ccc(C(=O)OCc2ccccc2C#N)cc1S(=O)(=O)N1CCOCC1	13%	/	/	/
CCOC(=O)C1CCCN(Cc2cccc(Cl)c2)C1 (stereo not given)	-15%	-6	-4%	9
Cc1cnc(NC(=O)CCN2C(=O)C3CCCCC3C2=O)s1 (stereo not given)	-5%	11	6%	7
O=C(N/N=C/c1ccccc1F)NC1CCCCC1	35%	33*	3%	18*
O=C(Nc1cccc(S(=O)(=O)N2CCCCC2)c1)c1ccc(Cl)nc1	14µM*	/	/	/
Cc1cc(NC(=O)Cc2ccccc2C)no1	-8%	-1	15%	-3
COc1cccc2[nH]c(C(=O)NCC3CCCO3)cc12 (stereo not given)	13%	74	4%	14
COc1cc(=O)n2c(c1C(=O)NCc1nonc1C)CCN(C(=O)c1cccc(C)c1C)CC2	-2%	/	/	/
O=C(Cc1ccccc1)NC(=S)Nc1ccc2oc(-c3ccccc3)nc2c1	/	16	0%	2
CCOC(=O)/C(=C\c1cn(C)c2ccccc12)[N+](=O)[O-]	28µM*	-6	?	15
NCCCC[C@H](NC(=O)[C@H](Cc1c[nH]c2ccccc12)NC(=O)[C@H](CC(=O)O)NC(=O)[C@H](Cc1cnc[nH]1)NC(=O)[C@H](CO)NC(=O)[C@H](Cc1c[nH]c2ccccc12)NC(=O)[C@H](Cc1cnc[nH]1)NC(=O)[C@@H]1CCC(=O)N1)C(=O)N1CCC[C@H]1C(=O)NCC(N)=O	/	-9	/	5
O=C1N=C(N2C=CC(=C3C=CNC=C3)C=C2)/C(=C/N=NC(=O)c2ccccc2O)S1	0%	54*	0%	26*
O=C(CCC1COc2ccccc2O1)NCC1COc2ccccc2O1 (stereo not given)	-12%	3	-4%	1
O=C(NCCc1ccncc1)c1cnn(-c2ncc3c(n2)-c2ccccc2CCC3)c1C1CC1	-12%	/	/	/
CC(C)(C)OC(=O)NCCCCCNC(=O)c1nc[nH]c1C(=O)NCc1ccc(CNC(=O)OC(C)(C)C)cc1	16µM*	/	/	/
CN1C(=O)CSc2ccc(NC(=O)Nc3ccccn3)cc21	41%	39	-19%	50*
Cc1nc2ccccc2nc(=O)c1NNc1ccccc1	12%	23*	-3%	20*
Cc1ccc(-n2nc3c(c2NC(=O)CC(C)C)CS(=O)C3)cc1 (stereo not given)	-12%	-1	50µM*	-5
COc1cc(C(CC(=O)Nc2ccc(F)cc2F)N2Cc3ccccc3C2=O)cc(OC)c1OC (stereo not given)	54%	/	-2%	/
COc1ccc(NC(=O)c2csnn2)cc1Cl	14%	/	-1%	/
COc1ccc(CNCc2c(C(=O)O)c(C)n(Cc3ccccc3C)c2C)cc1OC	13%	/	-3%	/
Cc1ccc(Cl)cc1NC(=O)Cn1c(=O)oc2cc(S(=O)(=O)N3CCCC3)ccc21	0%	/	-3%	/
O=C(/C=C/c1ccc2c(c1)OCCO2)c1ccccc1	-7%	74*	-26%	42*
CCn1cc(Cl)c(C(=O)Nc2ccc(OC)c(OC)c2)n1	22%	55*	-1%	21*
C/C(=N\NC(=O)c1ccccc1O)C1CC1	24%	66*	6%	19
CCN(CC)c1ccc(NC(=O)c2ccco2)cc1	-23%	66*	-14%	23*
C=C(C)C(=O)Nc1nnc(-c2ccccc2C)s1	31%	24	5%	34*

High-throughput results from PubChem BioAssay.
